In article PMC5540273 (PLoS ONE, 2017):

Test system: MAP3K2
Settings: concentration: 1 μM, replicates: in singlicate; n = 1
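Further: KINOMEscan kinase panel screen.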

Structure (SMILES)	%Inh [%]
COC(=O)c1c(-c2ccccc2)c2cc(Br)ccc2c(=O)n1Cc1ccc(S(C)(=O)=O)cc1	0
Cc1nnc(-c2ccc(C)c(-c3ccc(C(=O)O)cc3)c2)o1 [GW608005]	0
COc1cc2nccc(Nc3ccc(OCc4ccc(NC(C)=O)cc4)cc3)c2cc1OC.Cl [GW440135]	18
Cc1nc(N(C)[C@H]2CN(C(=O)CC#N)CC[C@H]2C)c2cc[nH]c2n1	10
Nc1nc(N)c2nc(-c3ccccc3)[nH]c2n1 [SKF-12778]	26
Cl.c1ccc(Cn2cnc3cc(Nc4ncnc5ccccc45)ccc32)cc1 [GW272142]	0
COC(=O)c1c(-c2ccccc2)c2cc(Br)ccc2c(=O)n1Cc1ccc(NC(=O)CCC(=O)O)cc1	0
O=C(Nc1ccc2c(c1)OCO2)NC1CCN(c2ccnc(NCc3ccc(F)cc3)n2)CC1 [GSK1379859]	0
Cc1ccccc1COc1cc(-n2cnc3cc(Cl)ccc32)sc1C(N)=O [GW813349]	5
Nc1n[nH]c2ncc(-c3ccccc3)cc12 [SB-517081]	15
COc1ccc(-c2coc3ccc(-c4nnc(SCc5cccc(C#N)c5)o4)cc23)cc1	24
Cc1cccc(-c2nc(Nc3ccc4c(cnn4C)c3)c3ccccc3n2)n1 [GW876731]	12
CN(C)c1cc(-c2ccc3c(N)n[nH]c3c2)nc(N)n1 [GSK2219329]	0
COc1cc2ncn(-c3cc(OCCCc4ccccc4)c(C(N)=O)s3)c2cc1OC [GSK205189]	0
CCC(=O)c1c(-c2ccccc2)c2cc(Cl)ccc2c(=O)n1Cc1cc(S(C)(=O)=O)n(CCC(C)(C)O)n1	21
COc1cccc(C2=C(Nc3cccc(C(=O)O)c3)C(=O)NC2=O)c1 [SB-390770]	0
CCc1nc(-c2cccc(C)c2)c(-c2ccncc2)s1	0
CCC(=O)c1c(-c2ccccc2)c2cc(Cl)ccc2c(=O)n1Cc1cc(C(=O)NC2CC2)n(C)n1	10

Structure (SMILES)	%Inh [%]
CCS(=O)(=O)c1ccc(OC)c(Nc2ncc(-c3ccc(F)cc3)o2)c1.Cl [GW591947]	0
COc1cccc(C2=C(N(C)c3ccccc3)C(=O)NC2=O)c1 [SB-334865]	4
CCCC(=O)Nc1n[nH]c2ncc(-c3cccc4ccccc34)cc12 [SB-642057]	2
C[C@@H]1CC[C@H](C(=O)NC2CCCCC2)CN1c1cc(-c2ccc3c(N)n[nH]c3c2)nc(N)n1 [GSK2291363]	20
COc1cc(Nc2nccc(N3CCC(NC(=O)C(C)c4ccc(Cl)cc4)C3)n2)cc(OC)c1OC (stereo not drawn) [GSK1379757]	0
O=C(Nc1n[nH]c2nc(-c3ccccc3)c(Cl)cc12)C1CC1 [SB-734909]	14
CN1C(=O)C(Nc2ccccc2)=C(c2ccccc2)C1=O [SB-300079]	21
CCn1c(-c2nonc2N)nc2ccccc21 [SB-693162/GW549034]	25
Nc1nc(-c2ccccc2F)c(-c2ccnc3ccccc23)s1 [GW560459]	0
Cc1ccc(Oc2ccc(Nc3ncnc4cc[nH]c34)cc2C)cn1	4
O=C(NCc1cccs1)c1cc(C(=O)c2c(Cl)cccc2Cl)c[nH]1 [GW823670]	0
COc1ccc(-c2cc3c(C)nc(N)nc3n([C@H]3CC[C@H](O)CC3)c2=O)cn1	0
COc1cc2ncn(-c3cc(OCc4ccncc4Br)c(C(N)=O)s3)c2cc1OC [GW854278]	20
Cc1cc(Nc2nc(-c3cccc(C)n3)nc3ccccc23)ccn1 [GW872411]	0
COc1ccc(CNC(=O)NC2CCN(c3ccnc(Nc4ccc(F)cc4)n3)C2)cc1 (stereo not drawn) [GSK1379706]	0
COc1cc(Nc2nccc(N3CCC(NC(=O)C4COc5ccccc5O4)C3)n2)cc(OC)c1OC (stereo not drawn) [GSK1379761]	10
COc1cccc(-n2cnc3c(N)ncnc32)c1 [SKF-97416]	35
CCC(=O)c1c(-c2ccccc2)c2cc(Cl)ccc2c(=O)n1Cc1cc(S(C)(=O)=O)n(CC(F)F)n1	0
